From PubChem BioAssay (NCI)
The panel holds about 83,000 compounds, 20% with a hit somewhere; the sample as a whole holds those more often.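 Activity criterion: percent growth below 10, measured after cells in 96-well plates were exposed to a single compound concentration for 48 hours.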 Values without a mark were called inactive. Active and inactive are the calls of the source.

system: MDA-MB-468 breast; assay: NCI-60 one-dose screen, 48 h (100 = growth as untreated, 0 = no growth, -100 = all killed); settings: 10 µM unless noted

SMILES	growth
CC(C)(C)CC(C)(C)n1nnnc1C(Nc1nccs1)c1cc2cccc3ccc4cccc1c4c32 (stereo not given)	-33.3% (active)
O=C(N/N=C\c1ccc(Cl)cc1)C(=O)N/N=C\c1ccc(Cl)cc1	124%
CC1CCC(C(C)C)C(NNC(N)=O)C1 (stereo not given)	94.9%
NS(=O)(=O)c1ccc(NC(=O)/C(=C\c2ccc(Cl)cc2Cl)NC(=O)c2ccccc2)cc1	110%
Nc1ncccc1O	74%
CCCCCCCCCCCCC[N+](C)(C)Cc1ccccc1	-25.3% (active)
CCCCCCCCCCCC[n+]1ccc(CCCCCCCCC)cc1	-53.8% (active)
COc1ccc2c(c1)/C(=C/c1cc(OC)c(OC)c(OC)c1)C(=O)N2C	25.9%
Cc1ncc(C(=O)Nc2ccc(CN3CCN(C)CC3)c(C(F)(F)F)c2)cc1C#Cc1c(N)ncc2ccccc12	-74.8% (active)
COc1cc(Nc2c(C#N)cnc3cc(OCCCN4CCN(C)CC4)c(OC)cc23)c(Cl)cc1Cl	56.2%
CCCNC(=O)Oc1ccc(/C(=C(/C)Cc2ccc(OC)cc2)c2ccc(OCCN3CCCC3)cc2)cc1	69%
Fc1ccc(-c2nc(-c3ccc(-c4nc5ccc(F)cc5[nH]4)cc3)no2)cc1	56.2%
FC(F)(F)c1ccc(-c2cnc(Cl)nc2N2CCC3(CC2)OCCO3)cc1	103%
NC1C2CCC1CN(c1cnc(C(=O)Nc3cc(F)cc4cccnc34)cn1)C2 (stereo not given)	-4.02% (active)
COc1cccc(O)c1O	86.7%
COC(=O)c1ccc2c(C(=Nc3ccc(N(C)C(=O)CN4CCN(C)CC4)cc3)c3ccccc3)c(O)[nH]c2c1	91%
C=COC(=O)C(C)(C)C	106%
CCCCCC#CC1OC23CCCCC2C(C#N)(C(=N)O3)C1(C#N)C#N (stereo not given)	92.6%
CN1CC=C(c2cc(NC(=O)Nc3ccc(Oc4ccnc(NC(=O)C5CC5)c4)c(F)c3)cc(C(F)(F)F)c2)CC1	-30.3% (active)
C[N+](C)(C)C(=O)c1ccccc1	101%

SMILES	growth
O=[N+]([O-])c1cccc(-c2nc3sccn3c2-c2ccnc(NCCCNS(=O)(=O)c3ccc(F)cc3)n2)c1	-8.54% (active)
Cc1ccc(/C=C2\CN(C(=O)OC(C)(C)C)C/C(=C\c3ccc(C)cc3)C2=O)cc1	56.2%
O=C1OC2C(I)C3CC2C1C3c1ccccc1 (stereo not given)	91.5%
CCN(CCO)CCNc1ccc(C)c2sc3cc(OC)ccc3c(=O)c12	87.7%
Nc1c(C(=O)Nc2ccccc2C(F)(F)F)sc2nc3c(cc12)CCC3	104%
CC[C@H](C)[C@H](NC(=O)[C@H](CCCNC(=N)N)NC(=O)[C@H](Cc1c[nH]c2ccccc12)NC(=O)[C@@H](NC(=O)[C@H](CCCCN)NC(=O)[C@H](CCCCN)NC(=O)[C@@H](NC(=O)[C@@H](NC(=O)[C@@H](NC(=O)[C@H](CCCCN)NC(=O)[C@H](Cc1ccccc1)NC(=O)[C@H](CCCCN)NC(=O)[C@H](CCCCN)NC(=O)[C@H](Cc1ccccc1)NC(=O)[C@@H](NC(=O)[C@@H](N)CCCCN)[C@@H](C)CC)[C@@H](C)O)[C@@H](C)CC)[C@@H](C)CC)C(C)C)C(=O)N[C@@H](Cc1ccccc1)C(=O)NCC(=O)N[C@@H](CCCNC(=N)N)C(=O)N[C@@H](Cc1ccccc1)C(N)=O	28.8%
CCOC(=O)Cc1cnn(C)c1NC(=O)c1ccc(Cl)cc1NC(C)=O	89.9%
NC(N)=NC(N)=Nc1cc2ccccc2c2ccccc12	-14.2% (active)
COC(=O)c1nc(-c2ccccc2)oc1S(=O)(=O)n1nc(-c2ccccc2)cc1N	74.6%
CC(=O)c1cc2c(N)c(C(=O)Nc3cccc(F)c3C)sc2nc1C	54.2%
Nc1ccc(C(=O)c2ccc(N)c(Br)c2)cc1Br	-0.913% (active)
Cc1ncc(C(=O)Nc2ccc(CN3CCN(C)CC3)c(C(F)(F)F)c2)cc1C#Cc1cnc2cccnn12	7.08% (active)
O=S(=O)(O)c1ccc2c(c1)Sc1cc(S(=O)(=O)O)ccc1O2	107%
CC(C)C[C@@H](NC(=O)[C@@H](Cc1ccccc1)NC(=O)c1cnccn1)B1Oc2ccc(C[C@H](NC(=O)[C@H](Cc3ccc4c(c3)OB([C@@H](CC(C)C)NC(=O)[C@@H](Cc3ccccc3)NC(=O)c3cnccn3)O4)NC(=O)[C@@H](N)CC3CCC4OB([C@@H](CC(C)C)NC(=O)[C@@H](CC5CCCCC5)NC(=O)C5CNCCN5)OC4C3)C(=O)NCCCC[C@@H]3NC(=O)[C@@H](Cc4ccccc4)NC(=O)[C@H](CC(=O)O)NC(=O)CNC(=O)[C@H](CCCNC(=N)N)NC3=O)cc2O1 (stereo not given in full)	-41.5% (active)
CCCCNC(=O)c1cc([N+](=O)[O-])cc(C2CCCCC2)c1O	-1.64% (active)
N=C(N)c1ccc(-c2ccc(-c3ccccc3)s2)nc1	41.7%
CCOC(=O)c1ccccc1NC(c1ccccc1)c1ccc2cccnc2c1O (stereo not given)	8.19% (active)
CSc1nc(N)c(N)c(N)n1	114%
CCCCN1C(=O)/C(=c2\sc3n(c2=O)C2C(NN=3)N(CC)C(=O)N2CC)c2cc(C)ccc21 (stereo not given)	65.4%
O=C(O)c1ccccc1C(=O)c1cccc2c(F)cccc12	104%
